“And” between values parts separate entries of the source, which are not always exact repeats. Equal entries are not always repeated. Records with an inconclusive call do not appear. Where a call stands in place of a potency, no number is given. A structure can be active in one record and inactive in another. The source made the active and inactive calls. The call rests on the fitted dose curve.
Potency means the concentration at half of the fitted maximal effect.

The nature of the test: Nuclear factor erythroid 2-related factor 2/antioxidant responsive element (Nrf2/ARE) small molecule agonists: luciferase reporter gene qHTS assay in human keratinocytes (AID 1919969). Further: nearly all actives have a fitted effect of over 35% in size. Particulars: KeratinoSens HaCaT ARE-luciferase, luminescence, 24 h; series mostly up to 92.4 µM. From the text: National Center for Advancing Translational Sciences [NCATS]
Division of Preclinical Innovation [DPI]
U.S. Environmental Protection Agency [EPA]
National Institutes of Environmental Health Sciences [NIEHS]
National Toxicology Program [NTP]
U.S. Food and Drug Administration [FDA]
Oxidative stress has been implicated in the pathogenesis of a variety of diseases ranging from cancer to neurodegeneration. The antioxidant response element (ARE) signaling pathway plays an important role in the amelioration of oxidative stress. The KeratinoSens (Givaudan, Switzerland) is an in vitro test method which quantifies luciferase induction as a measure of activation of Keap1-Nrf2-antioxidationt/electrophile response element (ARE) dependant pathway in HaCaT human keratinocytes stably transfected with a selectable plasmid. The KeratinoSens assay is a cell-based assay with a reporter cell line to detect potential skin sensitizers by their ability to induce the Nrf2/ARE-response. The activation of the report gene under culture conditions can be detected by ONE-Glo Luciferase Assay System (Promega, Madison, WI). This cell line has been used to screen the Tox21 10K compound library to identify agonists that induce oxidative stress. The cytotoxicity of the Tox21 compound library against the KS-ARE cell line was tested in parallel by measuring the cell viability using CellTiter- Fluor assay system (Promega, Madison, WI) in the same wells.
HaCaT derived cell line KeratinoSens were dispensed at 1,500 cells/5uL/well in 1536-well white wall/solid bottom plates using a Multidrop Combi (ThermoFisher Scientific, Waltham, MA) dispenser. After the assay plates were incubated at 37 C/5% CO2 for 5 h, 23 nL of compounds dissolved in DMSO, positive controls or DMSO only was transferred to the assay plate by a pintool workstation (Kalypsys, San Diego, CA). The plates were incubated at 37 C/5% CO2 for 23 h, followed by addition of 1uL/well of CellTiter-Fluor reagent into the assay plates using a Flying Reagent Dispenser (Aurora Discovery, San Diego, CA) for cell viability readout that measures cytotoxicity. After 1 h incubation at 37 C/5% CO2 the fluorescence intensity was measured using a ViewLux (PerkinElmer, Shelton, CT) plate reader. Then 4uL/well of One-Glo were added using a Flying Reagent Dispenser. After the plates were incubated at room temperature for 30 min, the luminescence intensity in the assay plates was measured using ViewLux plate reader.
For orientation: A reporter such as luciferase makes a cellular process visible.
Turning to `N[C@@H](Cc1cc(I)c(Oc2ccc(O)c(I)c2)c(I)c1)C(=O)O`, the Potency result is “inactive”.
In the case of `CCCN(CCC)C(=O)SCC`, the Potency entry is “inactive”.
`O=C1CCCCCN1`: the Potency entry was “inactive”.
On to `CC(=O)Nc1ccc2c(c1)Cc1cc(NC(C)=O)ccc1-2`, for which the Potency entry is “inactive”.
`Clc1ccc(Cl)c(Cl)c1Cl`: the Potency entry is “inactive”.
In the case of `O=C(O)Cn1c(=O)n(Cc2ccc(Br)cc2F)c(=O)c2ccc(Cl)cc21` it was “inactive”; in that of `NC=O`, “inactive”.
In the case of `c1ccc2scnc2c1`, the Potency result is “inactive”.
In the case of `C1N2CN3CN1CN(C2)C3`, the Potency entry is “inactive”.
As for `OC[C@H]1O[C@@H](Oc2ccc(O)cc2)[C@H](O)[C@@H](O)[C@@H]1O`, the Potency result is “inactive”.
For the molecule `C/C=C/c1ccc(O)c(OC)c1`, the Potency entry is “inactive”.
`COc1cc(O)c(C(=O)c2ccccc2)cc1S(=O)(=O)O`: the Potency entry was “inactive”.
Then `CCCCC(CC)COC(=O)CCCCC(=O)OCC(CC)CCCC` (stereo not given), with “inactive”.
For `CN(C)CCCN`, the Potency result was “inactive”.
Regarding `O=C(O)CCCCCCCCC(=O)O`, the Potency entry was “inactive”.
For `C=C(C)C(=O)O[C@H]1C[C@@H]2CC[C@@]1(C)C2(C)C`, the Potency is 963 nM (active) and inactive.
As for `O=C(O)CC(C(=O)O)C(CC(=O)O)C(=O)O` (stereo not given), the Potency entry was “inactive”.
For `O=C(O)c1cn(-c2ccc(F)cc2)c2cc(N3CCNCC3)c(F)cc2c1=O`, the Potency result was “inactive”.
For `CC(=O)OC(C)(C)C1CC=C(C)CC1` (stereo not given), the Potency result is “inactive”.
As for `c1ccc2cc3ccccc3cc2c1`, the Potency entry is “inactive”.
With `CC(=O)CC(=O)N(C)C`, the Potency entry was “inactive”.
As for `CCCCCCCCCC(=O)OC`, the Potency entry was “inactive”.
Take `NNC(=O)c1ccncc1`: the Potency result was “inactive”.
For `CC(C)=CCC/C(C)=C/C=O`, the Potency result is “inactive”.
In the case of `CCCCCCCC/C=C\CCCCCCCC(=O)O` it was “inactive”.
Take `O=c1cc[nH]c(=O)[nH]1`: the Potency entry is “inactive”.
Then `COc1ccc(O)cc1`, with “inactive”; and `CC1(C)OC(=O)NC1=O`, with “inactive”; and `O=C(c1ccccc1)c1ccc(O)c(O)c1O`, with “inactive”.
For `O=C(OCc1ccccc1)c1ccccc1O`, the Potency is 48.2 µM (active) and 54.5 µM (active).
For `CC(O)CN(CCN(CC(C)O)CC(C)O)CC(C)O` (stereo not given), the Potency result is “inactive”.
As to `O=c1c(-c2ccc(O)cc2)coc2cc(O)cc(O)c12`, the Potency entry was “inactive and 15 µM (active)”.
For `c1cnc2c(c1)ccc1cccnc12`, the Potency was 9.69 µM (active).
For the molecule `CC(=O)CC(C)(C)O`, the Potency result is “inactive”.
Turning to `COc1ccccc1OCC(O)CO` (stereo not given), the Potency entry was “inactive”.
In the case of `O=CCCCC=O` it was 52.5 µM (active) and inactive; in that of `COCCc1ccc(OCC(O)CNC(C)C)cc1` (stereo not given), “inactive”; in that of `NS(=O)(=O)c1cc2c(cc1Cl)NC=NS2(=O)=O`, “inactive”.
Take `CC(=O)Nc1nnc(S(N)(=O)=O)s1`: the Potency result was “inactive”.
In the case of `CCCCCCC(=O)O`, the Potency result was “inactive”.

Values taken from PubChem BioAssay (Tox21).
